Reference: the supplement of paper PMC9694430

Experiments:
Assay in all cases: thermal shift delta Tm vs DMSO control; higher = stronger stabilization (binding)
Conditions in all cases: 12.5 µM; protein concentration 2 µM
LOC_OS04G57630-cb004 = test system: LOC_OS04G57630-cb004
Summary of the method: (§1)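 Rice kinase domain constructs, made in E. coli and purified, were placed in 96-well plates at 2 μM in 19.5 μl of 100 mM potassium phosphate pH 7.5, 150 mM NaCl, 10% glycerol and 5 × SYPRO Orange, with compound in DMSO. A temperature ramp from 25°C to 95°C at 0.05°C/s was used for differential scanning fluorimetry. The melting temperature shift is a triplicate mean compared with DMSO-only protein, derived from Boltzmann fits.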

LOC_OS05G07850-cb002 = test system: LOC_OS05G07850-cb002
Summary of the method: as §1

LOC_OS05G16824-cb004 = test system: LOC_OS05G16824-cb004
Summary of the method: as §1

LOC_OS05G28520-cb001 = test system: LOC_OS05G28520-cb001
Summary of the method: as §1

LOC_OS05G30820-cb001 = test system: LOC_OS05G30820-cb001
Summary of the method: as §1

LOC_OS05G43570-cb004 = test system: LOC_OS05G43570-cb004
Summary of the method: as §1

LOC_OS06G16330-cb003 = test system: LOC_OS06G16330-cb003
Sequence of LOC_OS06G16330-cb003 (as listed by the source): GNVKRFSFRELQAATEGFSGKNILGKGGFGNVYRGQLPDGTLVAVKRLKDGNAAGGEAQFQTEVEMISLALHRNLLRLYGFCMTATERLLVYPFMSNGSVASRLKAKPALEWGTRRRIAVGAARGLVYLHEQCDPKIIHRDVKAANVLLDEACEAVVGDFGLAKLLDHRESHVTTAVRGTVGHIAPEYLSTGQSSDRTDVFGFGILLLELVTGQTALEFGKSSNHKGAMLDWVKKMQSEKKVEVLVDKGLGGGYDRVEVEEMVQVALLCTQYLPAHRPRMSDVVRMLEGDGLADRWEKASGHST
Summary of the method: as §1

LOC_OS06G22820-cb001 = test system: T1, LOC_OS06G22820-cb001
T1 sequence (whole entry): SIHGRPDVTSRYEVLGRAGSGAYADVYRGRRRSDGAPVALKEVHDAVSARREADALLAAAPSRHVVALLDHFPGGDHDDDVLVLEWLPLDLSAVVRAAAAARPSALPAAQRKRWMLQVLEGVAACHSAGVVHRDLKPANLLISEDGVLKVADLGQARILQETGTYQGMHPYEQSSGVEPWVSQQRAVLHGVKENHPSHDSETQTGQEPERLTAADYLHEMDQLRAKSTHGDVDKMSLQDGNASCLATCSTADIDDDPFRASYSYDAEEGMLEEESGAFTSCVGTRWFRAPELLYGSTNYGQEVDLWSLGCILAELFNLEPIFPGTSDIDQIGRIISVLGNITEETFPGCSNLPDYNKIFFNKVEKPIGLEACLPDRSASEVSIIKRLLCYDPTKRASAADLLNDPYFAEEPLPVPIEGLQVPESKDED
Summary of the method: as §1

LOC_OS07G06570-cb004 = test system: LOC_OS07G06570-cb004
Summary of the method: as §1

LOC_OS07G07230-cb001 = test system: LOC_OS07G07230-cb001
Summary of the method: as §1
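Further: purified Escherichia coli-expressed rice kinase domain construct.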

SMILES | thermal shift delta Tm (LOC_OS04G57630-cb004) [°C] | thermal shift delta Tm (LOC_OS05G07850-cb002) [°C] | thermal shift delta Tm (LOC_OS05G16824-cb004) [°C] | thermal shift delta Tm (LOC_OS05G28520-cb001) [°C] | thermal shift delta Tm (LOC_OS05G30820-cb001) [°C] | thermal shift delta Tm (LOC_OS05G43570-cb004) [°C] | thermal shift delta Tm (LOC_OS06G16330-cb003) [°C] | thermal shift delta Tm (LOC_OS06G22820-cb001) [°C] | thermal shift delta Tm (LOC_OS07G06570-cb004) [°C] | thermal shift delta Tm (LOC_OS07G07230-cb001) [°C]
COc1cc2ncnc(Nc3cccc(Cl)c3)c2cc1OC [AG-1478 (Tyrphostin AG-1478)] | 0.54 | 10.9 | 0.02 | 0.3 | 0.62 | 0.52 | 5.45 | 0.8 | 0.35 | 0.01
CO[C@H]1CC[C@H](N2C(=O)CNc3ncc(-c4ccc(C(C)(C)O)nc4)nc32)CC1 | -0.07 | 0.66 | -2.4 | 0.49 | 0.29 | 0.48 | -0.57 | 0.55 | 0.79 | 0.66
Cn1cc(-c2ccc3nnc(Sc4ccc5ncccc5c4)n3n2)cn1 | 0.16 | 0.32 | -3.78 | 0.44 | 0.68 | 0.24 | 0.16 | 0.36 | 1.36 | 0.51
O=C(O)CCC(=O)Nc1ccc(Br)cn1 [Bikinin] | 0.15 | 0.5 | 0.58 | 0.89 | 0.45 | 0.76 | 0.72 | 0.48 | 0.42 | -0.18
COc1cc(F)c(F)c(Nc2ccc(I)cc2F)c1NS(=O)(=O)C1(C[C@H](O)CO)CC1 [Refametinib (RDEA119, Bay 86-9766)] | 0.29 | 0.16 | -0.08 | 1.02 | 0.34 | 0.4 | 0.11 | 1.27 | 0.72 | 0.01
CCn1c(-c2nonc2N)nc2cnc(Oc3cccc(NC(=O)c4ccc(OCCN5CCOCC5)cc4)c3)cc21 | 0.7 | 1.97 | -1.49 | 1.05 | 0.73 | 0.77 | -0.54 | 0.79 | 0.87 | 0.15
COc1cc(CCc2cc(NC(=O)c3ccc(N4CC(C)NC(C)C4)cc3)n[nH]2)cc(OC)c1 (stereo not given) | 2.33 | 3.41 | 4.73 | 6.65 | 0.59 | 0.4 | 2.54 | 0.35 | 0 | -0.08
CC(C)n1nc(-c2cc3cc(O)ccc3[nH]2)c2c(N)ncnc21 [Torkinib (PP242)] | 0.41 | 5.09 | -3.24 | 0.21 | 0.67 | 0.33 | 1.93 | 0.42 | 0.62 | 0.14
S=C(NCc1ccc2c(c1)OCO2)N1CCN(c2ncnc3c2oc2ccccc23)CC1 [Amuvatinib (MP-470)] | 0.4 | 1.46 | -4.2 | 0.42 | 0.8 | 0.49 | 1.01 | 0.7 | 0.32 | 0.06
C=CC(=O)Nc1cccc(Oc2nc(Nc3ccc(N4CCN(C)CC4)cc3)nc3ccsc23)c1 | 1.01 | 8.37 | 2.38 | 2.64 | 1.14 | 1.26 | 3.14 | 0.83 | 2.96 | 1.41
CO[C@H]1C[C@@H]2CC[C@@H](C)[C@@](O)(O2)C(=O)C(=O)N2CCCC[C@H]2C(=O)O[C@H]([C@H](C)C[C@@H]2CC[C@@H](O)[C@H](OC)C2)CC(=O)[C@H](C)/C=C(\C)[C@@H](O)[C@@H](OC)C(=O)[C@H](C)C[C@H](C)/C=C/C=C/C=C/1C [Rapamycin (Sirolimus)] | -0.27 | 0.51 | -0.52 | 0.16 | 0.5 | 0.84 | -0.23 | 0.98 | 1.23 | 0.34
Cc1nc(Nc2cnn(C3CCNCC3)c2)nc2c1N(C)C(=O)c1cc3ccccc3cc1N2C | 0.88 | 6.28 | 3.82 | 0.38 | 0.47 | 0.33 | 1.66 | 0.22 | 0.49 | 0.2
N#Cc1c(Oc2ccc(F)c(NC(=O)Cc3cccc(C(F)(F)F)c3)c2)ccc2nc(NC(=O)C3CC3)sc12 | 0.09 | 0.32 | -2.82 | 0.59 | 0.49 | 0.4 | 0.5 | 0.74 | 1.21 | 0.32
O=C(Nc1ccccc1C(=O)NC1CCCCNC1=O)c1cc2ccccc2s1 (stereo not given) | 0.09 | 0.55 | -1.58 | 0.54 | 0.1 | 0.18 | -0.39 | 0.25 | 1.21 | 0.41
O=c1ccc2ccc(O)c(O)c2o1 [Daphnetin] | 0.17 | 0.01 | -3.57 | 0.77 | 0.79 | 0.83 | 0.25 | 0.83 | 1.31 | -0.12
COc1cc(N2CCN(C)CC2)ccc1Nc1nccc(-c2cn(C)c3cnccc23)n1 | 0.55 | 11.8 | -3.65 | 0.25 | 0.38 | 0.32 | 5.31 | 0.11 | 1.53 | 0.44
COc1cc2ncnc(Sc3nnc(C)s3)c2cc1OC | 0.11 | 4.44 | -0.85 | 0.25 | 0.64 | 0.17 | 2.49 | 0.32 | 1.21 | 1.4
O=C(Cc1ccc(-c2ccc(OCCN3CCOCC3)cc2)cn1)NCc1ccccc1 | 0.12 | 0.35 | -2.04 | 0.32 | 0.37 | 0.34 | -0.02 | 0.6 | 0.25 | -0.12

SMILES | thermal shift delta Tm (LOC_OS04G57630-cb004) [°C] | thermal shift delta Tm (LOC_OS05G07850-cb002) [°C] | thermal shift delta Tm (LOC_OS05G16824-cb004) [°C] | thermal shift delta Tm (LOC_OS05G28520-cb001) [°C] | thermal shift delta Tm (LOC_OS05G30820-cb001) [°C] | thermal shift delta Tm (LOC_OS05G43570-cb004) [°C] | thermal shift delta Tm (LOC_OS06G16330-cb003) [°C] | thermal shift delta Tm (LOC_OS06G22820-cb001) [°C] | thermal shift delta Tm (LOC_OS07G06570-cb004) [°C] | thermal shift delta Tm (LOC_OS07G07230-cb001) [°C]
Cc1ccc(Nc2nccc(N(C)c3ccc4c(C)n(C)nc4c3)n2)cc1S(N)(=O)=O [Pazopanib] | 1.64 | 7.82 | 3.43 | 0.62 | 0.59 | -0.2 | 4.07 | 0.36 | 1.66 | 0.5
Nc1nccc(Oc2ccc(NC(=O)c3c[nH]cc(-c4ccc(F)cc4)c3=O)cc2F)c1Cl | 1.51 | 14.9 | -0.78 | 0.3 | 0.92 | 1.01 | 6.76 | 0.86 | 0.57 | 0.36
COC1(c2sc3c(N4CCOCC4)nc(-c4cnc(N)nc4)nc3c2C)COC1 | 0.27 | 5.18 | 1.1 | 0.27 | 0.59 | 1.45 | 3.12 | 0.17 | 0.85 | 0.65
Nc1ccc(C(=O)Nc2cccc(-c3nc(N4CCOCC4)c4oc5ncccc5c4n3)c2)cn1 | 1.19 | 1.25 | -3.13 | 0.31 | 0.83 | 0.15 | 0.32 | 0.39 | 0.88 | -0.01
CN1CCN(c2ccc3nc(-c4c(N)c5c(F)cccc5[nH]c4=O)[nH]c3c2)CC1 [Dovitinib (TKI-258) Dilactic Acid] | 3.62 | 8.93 | 15.7 | 1.54 | 1.04 | 1.01 | 6.51 | 0.63 | 1.1 | 0.06
CNCc1ccc(-c2cc(-c3nc(-c4ccc(S(=O)(=O)C(C)C)cc4)cnc3N)on2)cc1 | 0.75 | 6.99 | -0.05 | 0.89 | 0.64 | 0.33 | 0.7 | 0.87 | 1.23 | 0.32
NC(=O)c1ccc(N(C(N)=O)c2c(F)cccc2F)nc1-c1ccc(F)cc1F | 0.21 | -0.33 | -5.64 | 0.58 | 0.41 | 0.22 | -0.58 | 0.8 | 1.05 | 0.18
COc1cccc2cc(-c3nc([C@H]4CC[C@H](C(=O)O)CC4)n4ncnc(N)c34)[nH]c12 | 0.17 | 3.87 | -4.58 | 0.34 | 0.73 | 0.5 | -0.07 | 0.66 | 0.52 | 0.08
CC(=O)Nc1nc(C)c(-c2ccc(Cl)c(S(=O)(=O)NCCO)c2)s1 | 0.23 | 4.94 | 0.69 | 0.59 | 0.4 | 0.87 | 0.63 | 0.43 | 0.81 | -0.01
Cn1cc(-c2ccc3nnc(C(F)(F)c4ccc5ncccc5c4)n3n2)cn1 | 0.16 | 1.31 | 0.65 | 0.54 | 0.28 | 0.51 | 1.54 | 0.92 | 1.14 | -0.03
O=C(O)c1ccc(-c2c[nH]c3ncc(-c4ccccc4)cc23)cc1C1CCCC1 | 3.53 | 6.21 | 4.46 | 1.1 | 0.74 | -0.07 | 10.4 | 0.29 | -3.29 | 0.05
COc1cc2ncnc(Nc3ccc(Cl)cc3F)c2cc1OC | 0.21 | 10.1 | 2.13 | 0.86 | 0.51 | 0.29 | 4.29 | 0.69 | 1.37 | -0.11
CC(C)(C)c1cc(NC(=O)Nc2ccc(Oc3ccnc4[nH]c(=O)cnc34)cc2F)n(-c2ccccc2)n1 | 10.3 | 12.5 | 0.62 | 0.57 | 0.39 | 0.48 | 5.36 | 0.49 | 1.22 | -0.1
CN(C)C/C=C/C(=O)Nc1cc2c(Nc3ccc(F)c(Cl)c3)ncnc2cc1O[C@H]1CCOC1 [Afatinib (BIBW2992)] | -0.38 | 7.09 | 0.09 | 0.25 | 0.35 | 0.5 | 1 | 0.48 | 0.78 | 0.57
CC(C)(O)CC(=O)NCCn1ccc2ncnc(Nc3ccc(Oc4cccc(C(F)(F)F)c4)c(Cl)c3)c21 | 1.06 | 0.82 | 2.1 | -0.31 | 0.35 | 1.03 | 0.72 | 1.33 | 0.78 | -1.32
c1cc(-c2cnn3cc(-c4ccc(OCCN5CCCCC5)cc4)cnc23)ccn1 [Dorsomorphin 2HCl] | 6.96 | 9.81 | 12.6 | 3.18 | 1.22 | 0.81 | 8.76 | 0.18 | 1.04 | 1.17
COc1cc(Nc2ncc(F)c(Nc3ccc4c(n3)N(COP(=O)(O)O)C(=O)C(C)(C)O4)n2)cc(OC)c1OC [Fostamatinib (R788)] | 1.74 | 12 | 12 | 0.41 | 2.2 | 0.38 | 12.2 | 0.25 | 0.55 | 0.44
